Source: PubChem BioAssay (NCI)
Compounds without any hit were thinned out: in the full panel of roughly 79,000, 15% have a hit. Active and inactive are the calls of the source. No stated cut-off is given here; in the data, active means growth inhibition above about 70%; inactive means the rest.

Tests used:
[1] = NCI Yeast Anticancer Drug Screen. Data for the rad52 strain (AID 147);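 further: 0% = growth of vehicle-treated control cultures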; settings: S. cerevisiae rad52 mutant growth inhibition, active compounds read high
Summary of the method: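 Screen used a yeast mutant impaired in DNA repair. After compound exposure, growth was measured. Values reflect inhibition compared with vehicle-treated cells.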

[2] = NCI Yeast Anticancer Drug Screen. Data for the wt1 strain (AID 149);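 further: 0% = growth of vehicle-treated wt1 cultures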; settings: S. cerevisiae wt1 strain (SPY 50644) growth inhibition, active compounds read high
Summary of the method: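 wt1 yeast, compound-treated; % growth inhibition vs vehicle control.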

[3] = NCI Yeast Anticancer Drug Screen. Data for the rad50EPP+ strain (AID 151);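 further: 0% = growth of vehicle-treated control cultures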; settings: S. cerevisiae rad50 mutant strain, active compounds read high
Summary of the method: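 Exposing the rad50EPP+ strain to each compound, growth was compared with vehicle-only cultures to give inhibition.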

[4] = NCI Yeast Anticancer Drug Screen. Data for the mgt1 strain (AID 153); settings: S. cerevisiae mgt1 mutant growth inhibition, active compounds read high
Summary of the method: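 Genetically defined yeast (mgt1) treated with compound; inhibition of growth expressed against vehicle-treated controls.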

[5] = NCI Yeast Anticancer Drug Screen. Data for the rad50 strain (AID 155);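 further: 0% = growth of vehicle-only cultures of the same strain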; settings: S. cerevisiae rad50 strain growth inhibition, active compounds read high
Summary of the method: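 Genetically altered yeast (DNA repair pathway); compound treatment; growth inhibition vs vehicle ctrl.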

[6] = NCI Yeast Anticancer Drug Screen. Data for the mec2-1 strain (AID 157); settings: S. cerevisiae mec2-1 strain, active compounds read high
Summary of the method: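 Readout is yeast growth inhibition, normalised to vehicle-treated controls, in the mec2-1 strain exposed to compound.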

[7] = NCI Yeast Anticancer Drug Screen. Data for the rad14 strain (AID 159);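 further: 0% = growth of vehicle-treated control cultures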; settings: S. cerevisiae rad14 strain growth inhibition, active compounds read high
Summary of the method: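 Test compounds were applied to a repair-deficient yeast strain. Its growth was then compared with that of cultures given vehicle alone, and inhibition was expressed relative to those controls.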

[8] = NCI Yeast Anticancer Drug Screen. Data for the sgs1 mgt1 strain (AID 161);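 further: 0% = growth of cultures given vehicle only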; settings: S. cerevisiae sgs1 mgt1 strain, active compounds read high
Summary of the method: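 This yeast growth screen uses a strain with defined DNA-repair lesions; compound-treated growth is compared with vehicle-treated growth.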

[9] = NCI Yeast Anticancer Drug Screen. Data for the CLN2oe strain (AID 163);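 further: 0% = growth of vehicle-only control cultures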; settings: S. cerevisiae CLN2oe strain, active compounds read high
Summary of the method: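 Values reflect how much compound exposure reduced yeast growth, referenced to vehicle-exposed cells. Assay organism is a strain with a defined genetic change affecting cell-cycle control.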

[10] = NCI Yeast Anticancer Drug Screen. Data for the cln2 rad14 strain (AID 165);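 further: 0% = growth equal to vehicle treated cultures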; settings: S. cerevisiae cln2 rad14 strain, active compounds read high
Summary of the method: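 Relative to vehicle controls, growth inhibition of compound-treated cln2 rad14 yeast was recorded.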

[11] = NCI Yeast Anticancer Drug Screen. Data for the bub3 strain (AID 167); settings: S. cerevisiae bub3 mutant strain, active compounds read high
Summary of the method: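 Yeast carrying a defined mutation is treated with each compound, and growth is compared with that of vehicle-exposed cells to give inhibition.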

[12] = NCI Yeast Anticancer Drug Screen. Data for the wt2 strain (AID 169);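 further: 0% = growth of vehicle-treated yeast cultures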; settings: S. cerevisiae wt2 strain growth inhibition, active compounds read high
Summary of the method: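 Values express reduction in yeast growth under compound treatment, referenced to vehicle-treated cells.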

[13] = NCI Yeast Anticancer Drug Screen. Data for the mlh1 strain (AID 171);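 further: 0% = growth of vehicle-treated control cultures of the same strain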; settings: S. cerevisiae mlh1 strain growth inhibition, active compounds read high
Summary of the method: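 Steps: expose the defined-mutant yeast strain to compound; expose a parallel culture to vehicle; measure growth; express compound effect as inhibition relative to the vehicle culture.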

[14] = NCI Yeast Anticancer Drug Screen. Data for the sgs1 strain (AID 173);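 further: 0% = growth of vehicle-only control cultures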; settings: S. cerevisiae sgs1 mutant, active compounds read high
Summary of the method: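 Treat defined-mutant yeast with compound; measure growth; calculate inhibition relative to vehicle-treated cells.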

[15] = NCI Yeast Anticancer Drug Screen. Data for the mlh1 rad18 strain (AID 175); settings: S. cerevisiae mlh1 rad18 strain growth inhibition, active compounds read high
Summary of the method: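 Test agents were incubated with a yeast strain of defined genotype (DNA damage repair defect). Inhibition of growth was derived by comparison with vehicle-exposed cultures.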

[16] = NCI Yeast Anticancer Drug Screen. Data for the rad18 strain (AID 177); settings: S. cerevisiae rad18 mutant growth inhibition, active compounds read high
Summary of the method: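 A genetically defined yeast mutant impaired in DNA damage repair was treated with test compounds, then its growth was measured against cultures receiving vehicle alone.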

[17] = at 5.0 µM (retest, dose inferred, filed as 0.5)
[18] = at 50.0 µM (retest, dose inferred, filed as 5.0)

Measured: growth inhibition

NC1=NCC(c2ccc(Cl)cc2)O1 (stereo unspecified)
inactive: [1]; at 1.2 µM -4% | [1]; at 3.7 µM -2% | [1]; at 11.0 µM -5% | [1]; at 33.0 µM -8% | [1]; at 100.0 µM 47% | [2]; at 1.2 µM -5% | [2]; at 3.7 µM -4% | [2]; at 11.0 µM -7% | [2]; at 33.0 µM -5% | [2]; at 100.0 µM 3% | [3]; at 1.2 µM -2% | [3]; at 3.7 µM 0% | [3]; at 11.0 µM 0% | [3]; at 33.0 µM 4% | [3]; at 100.0 µM 4% | [4]; at 1.2 µM -3% | [4]; at 3.7 µM -4% | [4]; at 11.0 µM -2% | [4]; at 33.0 µM 5% | [4]; at 100.0 µM 50% | [5]; at 1.2 µM -1% | [5]; at 3.7 µM -4% | [5]; [17] -151% | [5]; at 11.0 µM 7% | [5]; at 33.0 µM 11% | [5]; [18] 17% | [5]; at 50.0 µM 57.8% | [5]; at 100.0 µM 49% | [6]; at 1.2 µM 1% | [6]; at 3.7 µM -1% | [6]; [17] -51% | [6]; at 11.0 µM 3% | [6]; at 33.0 µM 1% | [6]; [18] 10% | [6]; at 50.0 µM 13.3% | [6]; at 100.0 µM 44% | [7]; at 1.2 µM -2% | [7]; at 3.7 µM -3% | [7]; at 11.0 µM -1% | [7]; at 33.0 µM 2% | [7]; at 100.0 µM 52% | [8]; [17] -62% | [8]; [18] 17% | [8]; at 50.0 µM 50.2% | [9]; at 1.2 µM -2% | [9]; at 3.7 µM -2% | [9]; at 11.0 µM 3% | [9]; at 33.0 µM 1% | [9]; at 100.0 µM 50% | [10]; [17] -64% | [10]; [18] 7% | [10]; at 50.0 µM 31.1% | [11]; at 1.2 µM -11% | [11]; at 3.7 µM -9% | [11]; [17] -76% | [11]; at 11.0 µM -4% | [11]; at 33.0 µM -6% | [11]; [18] 27% | [11]; at 50.0 µM 39.4% | [11]; at 100.0 µM 49% | [12]; at 1.2 µM -1% | [12]; at 3.7 µM 0% | [12]; at 11.0 µM 0% | [12]; at 33.0 µM -1% | [12]; at 100.0 µM 47% | [13]; at 1.2 µM 7% | [13]; at 3.7 µM -5% | [13]; at 11.0 µM -5% | [13]; at 33.0 µM -4% | [13]; at 100.0 µM 47% | [14]; at 1.2 µM 0% | [14]; at 3.7 µM -1% | [14]; at 11.0 µM -2% | [14]; at 33.0 µM -2% | [14]; at 100.0 µM 48% | [15]; [17] -135% | [15]; at 50.0 µM 50.4% | [16]; at 1.2 µM -4% | [16]; at 3.7 µM -3% | [16]; at 11.0 µM -3% | [16]; at 33.0 µM -3% | [16]; at 100.0 µM 48%
active: [15]; [18] 81%

Cc1c(N)nc([C@H](CC(N)=O)NC[C@H](N)C(N)=O)nc1C(=O)N[C@H](C(=O)N[C@H](C)[C@@H](O)[C@H](C)C(=O)N[C@H](C(=O)NCCc1nc(-c2nc(C(=O)NCCC[S+](C)C)cs2)cs1)[C@@H](C)O)C(OC1OC(CO)C(O)C(O)C1OC1OC(CO)C(O)C(OC(N)=O)C1O)c1cnc[nH]1 (stereo partly specified)
active: [1]; at 33.0 µM 91% | [1]; at 100.0 µM 96% | [2]; at 100.0 µM 74% | [3]; at 100.0 µM 94% | [4]; at 100.0 µM 91% | [5]; [17] 98% | [5]; at 33.0 µM 94% | [5]; [18] 99% | [5]; at 50.0 µM 93.2% | [5]; at 100.0 µM 95% | [6]; [17] 99% | [6]; [18] 99% | [6]; at 50.0 µM 93.5% | [6]; at 100.0 µM 94% | [7]; at 33.0 µM 78% | [7]; at 100.0 µM 95% | [8]; [17] 98% | [8]; [18] 99% | [8]; at 50.0 µM 93.3% | [10]; [17] 96% | [10]; [18] 98% | [10]; at 50.0 µM 89.8% | [11]; [17] 98% | [11]; [18] 99% | [11]; at 50.0 µM 93.7% | [11]; at 100.0 µM 91% | [12]; at 100.0 µM 93% | [13]; at 100.0 µM 95% | [14]; at 33.0 µM 77% | [14]; at 100.0 µM 96% | [15]; [17] 99% | [15]; [18] 99% | [15]; at 50.0 µM 92.8% | [16]; at 33.0 µM 94% | [16]; at 100.0 µM 97%
inactive: [1]; at 1.2 µM 7% | [1]; at 3.7 µM 19% | [1]; at 11.0 µM 54% | [2]; at 1.2 µM 0% | [2]; at 3.7 µM 1% | [2]; at 11.0 µM 11% | [2]; at 33.0 µM 27% | [3]; at 1.2 µM 0% | [3]; at 3.7 µM 7% | [3]; at 11.0 µM 31% | [3]; at 33.0 µM 68% | [4]; at 1.2 µM -3% | [4]; at 3.7 µM 2% | [4]; at 11.0 µM 11% | [4]; at 33.0 µM 35% | [5]; at 1.2 µM 8% | [5]; at 3.7 µM 27% | [5]; at 11.0 µM 63% | [6]; at 1.2 µM 1% | [6]; at 3.7 µM 12% | [6]; at 11.0 µM 29% | [6]; at 33.0 µM 52% | [7]; at 1.2 µM 4% | [7]; at 3.7 µM 11% | [7]; at 11.0 µM 29% | [11]; at 1.2 µM -2% | [11]; at 3.7 µM 2% | [11]; at 11.0 µM 14% | [11]; at 33.0 µM 53% | [12]; at 1.2 µM 0% | [12]; at 3.7 µM 2% | [12]; at 11.0 µM 21% | [12]; at 33.0 µM 54% | [13]; at 1.2 µM 0% | [13]; at 3.7 µM 4% | [13]; at 11.0 µM 18% | [13]; at 33.0 µM 61% | [14]; at 1.2 µM 2% | [14]; at 3.7 µM 8% | [14]; at 11.0 µM 31% | [16]; at 1.2 µM 6% | [16]; at 3.7 µM 27% | [16]; at 11.0 µM 67%
